We go through 23 compounds from PubChem BioAssay (NCI).

Compounds without any hit were thinned out: in the full panel of roughly 83,000, 20% have a hit.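 Single-concentration screen, 48 h exposure, 96-well plates. Endpoint: percent growth. Below 10 = active.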 Values without a mark were called inactive. Activity calls are given as the source filed them.

Some test systems named below: BT-549 breast; MDA-MB-435 melanoma; SW-620 colon; HCC-2998 colon; KM12 colon; MCF7 breast; HCT-116 colon.
What all share (test): NCI-60 one-dose screen, 48 h (100 = growth as untreated, 0 = no growth, -100 = all killed)
What all share (conditions): 10 µM unless noted

Regarding `CC(=O)O[C@@H]1C[C@]2(C)[C@H]3[C@H](O)C[C@@H]4C5=CC(C)(C)CC[C@]5(C)CC[C@@]4(C)[C@]3(C)CC[C@H]2C(C)(C)[C@H]1O`, the growth was 102% in the assay with BT-549 breast; 99.8% in the assay on MDA-MB-435 melanoma; 98.7% in the assay with SW-620 colon; 107% with HCC-2998 colon; 105% in the assay with KM12 colon.

`O=C(CCc1nnc2sc(OCc3ccccc3)nn12)c1nc2ccc([N+](=O)[O-])cc2[nH]1`: the growth in the assay on BT-549 breast is 102%; in the assay on MDA-MB-435 melanoma, 106%; with SW-620 colon it was 107%; in the assay with HCC-2998 colon, 101%; with KM12 colon it was 95.7%.

Turning to `COc1ccc2nc(-c3ccc(OC)c(OC)c3)cc(-c3nnc(SCC(=O)Nc4ccc(/C(C)=N\O)cc4)n3-c3ccccc3)c2c1`, the growth with BT-549 breast is 56.4%; in the assay with MDA-MB-435 melanoma, 84.9%; in the assay on SW-620 colon, 89.6%; in the assay on HCC-2998 colon, 101%; in the assay on KM12 colon, 75.9%.

In the case of `C#C[C@@]1(O)[C@@H](CO)O[C@@H](n2ccc3c(N)ncnc32)[C@@H]1O`, the growth in the assay on BT-549 breast was -8.06% (active); with MDA-MB-435 melanoma it was -28.9% (active); in the assay with SW-620 colon, 1.33% (active); in the assay with MCF7 breast, 3.61% (active); in the assay with HCT-116 colon, 5.2% (active); with KM12 colon it was 0.307% (active).

As for `CCOC(=O)/C=C1\SC(=Nc2ccc(C#N)cc2)N(CCN2C(=O)/C(=C/C(=O)OCC)SC2=Nc2ccc(C#N)cc2)C1=O`, the growth with BT-549 breast was 32.5%; in the assay on MDA-MB-435 melanoma, 72.6%; in the assay on SW-620 colon it was 9.61% (active); in the assay with MCF7 breast, 24.4%; with HCT-116 colon, 4.59% (active); with KM12 colon, 23.2%.

Take `c1ccc(-c2n(Cc3ccc4ccccc4n3)cc[n+]2Cc2ccc3ccccc3n2)cc1`: the growth is 28% in the assay with BT-549 breast; 15.4% in the assay on MDA-MB-435 melanoma; 37.5% with SW-620 colon; 26.6% in the assay on HCC-2998 colon; 15.8% in the assay on KM12 colon.

Take `C=C1C(=O)O[C@H]2[C@H]1CC/C(COC(=O)c1cc3ccccc3o1)=C\CC[C@@]1(C)O[C@@H]21`: the growth in the assay with BT-549 breast is -32.5% (active); in the assay on MDA-MB-435 melanoma it was -35.1% (active); in the assay with SW-620 colon, -58.2% (active); in the assay on MCF7 breast, -31.8% (active); in the assay with HCT-116 colon, -84.1% (active); with KM12 colon it was 26.7%.

With `O=C(Nc1ccc(N=Cc2ccccc2O)cc1)NC1C=c2ccccc2=CC1` (centres undefined), the growth with BT-549 breast is 86.6%; in the assay on MDA-MB-435 melanoma it was 104%; with SW-620 colon it was 105%; with MCF7 breast, 92.6%; in the assay on HCT-116 colon, 104%; in the assay with KM12 colon, 103%.

Take `O=C(/C(=C/c1ccc([N+](=O)[O-])cc1)SCc1ccccc1)c1ccc(Cl)cc1`: the growth with BT-549 breast was 89.2%; in the assay with MDA-MB-435 melanoma, 85.7%; in the assay on MCF7 breast it was 7.72% (active); in the assay with HCT-116 colon, 30.5%; in the assay on HCC-2998 colon it was 97.3%; with KM12 colon, 65.6%.

As to `O=C1C(Cl)=C(NCCCN(CCCNC2=C(Cl)C(=O)c3ccccc3C2=O)C2=C(Cl)C(=O)c3ccccc3C2=O)C(=O)c2ccccc21`, the growth is 85.6% with BT-549 breast; -86.5% (active) with MDA-MB-435 melanoma; -19.9% (active) in the assay with MCF7 breast; 4.83% (active) in the assay with HCT-116 colon; 92.4% in the assay with HCC-2998 colon; 80.1% in the assay on KM12 colon.

For `C#C[C@@]1(O)[C@@H](CO)O[C@@H](n2cnc3c(-c4ccccc4)ncnc32)[C@@H]1O`, the growth in the assay on BT-549 breast is 102%; with MDA-MB-435 melanoma, 100%; in the assay on MCF7 breast, 82.1%; in the assay on HCT-116 colon, 99.8%; with HCC-2998 colon it was 103%; with KM12 colon it was 106%.

As to `COc1cc(C(=O)N2CCN(c3ccccc3OC)CC2)c(NC(=O)c2cnccn2)cc1OCc1ccccc1`, the growth with BT-549 breast was 97.6%; in the assay with MDA-MB-435 melanoma, 95.1%; in the assay with MCF7 breast it was 109%; in the assay with HCT-116 colon it was 87.8%; with HCC-2998 colon, 87.3%; in the assay on KM12 colon, 90.7%.

Consider `O=C1Nc2ccc(Cl)cc2/C1=N/c1nc(-c2ccc(F)cc2)cs1`, for which the growth is 55.4% in the assay on BT-549 breast; 9.56% (active) with MDA-MB-435 melanoma; 12.5% in the assay on MCF7 breast; 28.4% in the assay on HCT-116 colon; 42.2% with HCC-2998 colon; 28.2% in the assay on KM12 colon.

Regarding `C=C(C)[C@@H]1CC[C@]2(C(=O)O)CC[C@]3(C)[C@H](CC[C@@H]4[C@@]5(C)C[C@@H](CC#Cc6ccccc6C)C(=O)C(C)(C)[C@@H]5CC[C@]43C)[C@@H]12`, the growth in the assay on BT-549 breast is 43.4%; in the assay on MDA-MB-435 melanoma, 55.5%; in the assay with MCF7 breast, 15.3%; with HCT-116 colon, 12.5%; in the assay on HCC-2998 colon, 31.7%; with KM12 colon, 20.3%.

Turning to `Cc1nn(-c2ccc(-c3ccc(OC(F)(F)F)cc3)cc2)c2nc(-c3ccccc3)nc(N)c12`, the growth is 98.1% in the assay with BT-549 breast; 102% in the assay with MDA-MB-435 melanoma; 94.3% in the assay with MCF7 breast; 96.7% with HCT-116 colon; 96.8% with HCC-2998 colon; 100% with KM12 colon.

For `COC(=O)c1nc(-c2ccccc2)oc1S(=O)(=O)n1nc(C)cc1N`, the growth in the assay on BT-549 breast is 69.8%; in the assay with MDA-MB-435 melanoma it was 79.6%; in the assay on MCF7 breast, 60.2%; in the assay with HCT-116 colon, 67.9%; in the assay on HCC-2998 colon, 115%; in the assay with KM12 colon it was 96.3%.

With `C=C(C)[C@@H]1CC[C@]2(C(N)=O)CC[C@]3(C)[C@H](CC[C@@H]4[C@@]5(C)CCCNC(C)(C)[C@@H]5CC[C@]43C)[C@@H]12`, the growth in the assay on BT-549 breast was 85.2%; in the assay with MDA-MB-435 melanoma, 78.7%; with MCF7 breast, 45.3%; with HCT-116 colon, 55.8%; in the assay on HCC-2998 colon, 98.2%; with KM12 colon, 79.8%.

Turning to `CCCn1c(N)c(C(N)=O)sc1=S`, the growth in the assay on BT-549 breast is 118%; with MDA-MB-435 melanoma it was 109%; in the assay with MCF7 breast, 106%; in the assay on HCT-116 colon, 101%; in the assay with HCC-2998 colon, 110%; in the assay with KM12 colon it was 97.4%.

`CC1(C)CC[C@]2(c3nnc(-c4ccncc4)o3)CC[C@]3(C)C(=CC[C@@H]4[C@@]5(C)CCC(=O)C(C)(C)[C@@H]5CC[C@]43C)[C@@H]2C1`: the growth is 80.3% in the assay with BT-549 breast; 79.6% with MDA-MB-435 melanoma; 64.6% in the assay with MCF7 breast; 61.3% with HCT-116 colon; 94.8% in the assay with HCC-2998 colon; 93.8% in the assay with KM12 colon.

`Clc1ccc2c(NCCCNC3CCCCC3)ccnc2c1`: the growth in the assay with BT-549 breast was 107%; with MDA-MB-435 melanoma, 84.6%; with MCF7 breast, 90.7%; in the assay with HCT-116 colon it was 64.5%; in the assay with HCC-2998 colon, 91.3%; in the assay on KM12 colon, 101%.

As for `CSc1cccc(NC(=O)Nc2nc3c(C)cccc3s2)c1`, the growth with BT-549 breast was 119%; in the assay with MDA-MB-435 melanoma, 106%; in the assay on MCF7 breast, 76.4%; in the assay with HCT-116 colon it was 93%; in the assay with HCC-2998 colon, 106%; in the assay on KM12 colon, 107%.

On to `COC(=O)CCc1n(Cc2ccc3ccccc3c2)c2ccccc2[n+]1Cc1ccc2ccccc2c1`, for which the growth in the assay on BT-549 breast was -7.25% (active); with MDA-MB-435 melanoma it was -13.5% (active); with MCF7 breast it was 1.95% (active); with HCT-116 colon, 0.405% (active); in the assay with HCC-2998 colon, -2.47% (active); in the assay with KM12 colon, -58.7% (active).

In the case of `O=[N+]([O-])c1ccc(N=Nc2c(O)c(N=Nc3cc([N+](=O)[O-])cc([N+](=O)[O-])c3O)cc(N=Nc3cc(S(=O)(=O)O)cc4cc(S(=O)(=O)O)cc(O)c34)c2O)cc1`, the growth is 104% with BT-549 breast; 107% with MDA-MB-435 melanoma; 99.6% in the assay with MCF7 breast; 80.9% in the assay with HCT-116 colon; 104% with HCC-2998 colon; 103% in the assay with KM12 colon.
